According to PubChem BioAssay (NCI):
Compounds without any hit were thinned out: in the full panel of roughly 83,000, 20% have a hit.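 A percent growth of 40 corresponds to 60% growth inhibition; 0 means no net growth; -100 means all cells died. Active threshold: below 10.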 Values without a mark were called inactive. Activity calls are given as the source filed them.

Test system: MDA-MB-231 breast
Assay: NCI-60 one-dose screen, 48 h (100 = growth as untreated, 0 = no growth, -100 = all killed)
Conditions: 10 µM unless noted

| Structure (SMILES) | growth |
| --- | --- |
| O=C(Nc1ccc(OCc2nnc(-c3ccccc3)o2)c(F)c1)Nc1ccc(Cl)c(C(F)(F)F)c1 | 29.3% |
| Cc1cc(C(C)(C)C)cc(C)c1CC1=NCCN1 | 109% |
| COc1ccc(-c2csc(NC(=O)c3cc(OC)c(OC)c(OC)c3)n2)cc1 | 109% |

Test system: RXF 393 renal
Assay: as above
Conditions: 10 µM unless noted

| Structure (SMILES) | growth |
| --- | --- |
| CC(c1cc(Cl)ccc1O)c1cc(Cl)ccc1O | 49.6% |
| COc1cc2c(cc1OCCCOc1ccc(-c3cc4ccccc4c4ccccc34)cc1)N=C[C@@H]1CCCN1C2=O | -49.6% (active) |
| COc1cc2c(cc1OCCCCCn1c(-c3ccc(OCc4ccccc4)cc3)nc3cc(N4CCOCC4)ccc31)N=C[C@@H]1CCCN1C2=O | -26.7% (active) |
| CSc1ccc2c(c1)N(CCC1CCCCN1C)c1ccccc1S2 (stereo unspecified) | 26.7% |
| O=C(CSc1nnc(Nc2ccccc2)s1)NCCc1ccc(F)cc1 | 113% |
| CCC(c1ccccc1)c1noc(CCN(CC)CC)n1 (stereo unspecified) | 33.3% |
| Cn1c(=O)c2c(nc(Br)n2CCC(=O)Nc2ccc(F)cc2)n(C)c1=O | 118% |
| CCC1=C(c2ccc(OC)cc2)C(C)Oc2cc(OC(C)=O)ccc21 (stereo unspecified) | 85.3% |
| O=C1C2C3C=CC(O3)C2C(=O)N1Nc1ccccc1 (stereo unspecified) | 119% |
| Cc1cc(C)n2nc(SCC(=O)Nc3sc4c(c3C(N)=O)CCC4)nc2n1 | 117% |
| COc1ccc(Nc2ccnc(NCCCNc3ccnc4cc(Cl)ccc34)n2)cc1 | -90% (active) |
| Oc1[nH]c2ccccc2c1/C=c1/ccc2c(c1)N=C(c1cc(F)cc(F)c1)N=2 | 78.5% |
| CCC1=C(c2ccc(OC)cc2)C(C)(C)Oc2c1ccc(O)c2CN1CCCC1 | 14.9% |
| CN(C)c1ccc(/C=C(\C#N)c2nc3ccccc3c(=O)[nH]2)cc1 | 91.1% |
| Cc1cccc(Cl)c1NC(=O)c1ccc2nc(NC(=O)NC3CC(C)(C)NC(C)(C)C3)sc2c1 | 35.8% |
| CCC(=O)Nc1ccccc1C#C/C=C\C#Cc1ccccc1C(F)(F)F | 42.8% |
| Nc1ccc2c3c(cccc13)-c1ccccc1-2 | 93% |

| Structure (SMILES) | growth |
| --- | --- |
| CC[C@]1(O)CC2CN(CCc3c([nH]c4ccccc34)[C@@](C(=O)OC)(c3cc4c(cc3OC)N(C)[C@H]3[C@@](O)(C(=O)OC)[C@H](OC(C)=O)[C@]5(CC)C=CCN6CC[C@]43[C@@H]65)C2)C1 (stereo partly specified) | 25.9% |
| COc1ccc(/C=N/NC(=O)c2ccc(S(C)(=O)=O)cc2)cc1OC | 104% |
| C=CCCCCCCCCC(=O)[O][Sn]([CH2]CCC)([CH2]CCC)[CH2]CCC | -97.3% (active) |
| Cc1cc(CC(=O)O)n(C)c1C(=O)c1ccc(Cl)cc1 | 117% |
| Fc1ccc(-c2nnc(/C=C/c3cn(-c4ccccc4)nc3-c3ccccc3)o2)cc1 | 105% |
| COC(=O)[C@]12CC[C@@H](C)[C@H](C)[C@@H]1C1=CC[C@@H]3[C@@]4(C)C=C(O)C(=O)[C@@]5(C)COC(=C54)C[C@@]3(C)[C@]1(C)CC2 | -82.4% (active) |
| Nc1ccc(S(=O)(=O)Nc2ncccn2)cc1 | 118% |
| CC1CC(C)/C(=N/NC(N)=O)C(C(O)CC2CCC(=O)NC2=O)C1 (stereo unspecified) | 38.2% |
| O=C(/C=C/c1cc2ccccc2[nH]c1=O)c1ccc(Cl)cc1 | 12.9% |
| CSc1nc2c(c(=O)[nH]1)C(c1ccc(Cl)cc1)C1=C(N2)/C(=C/c2ccc(Cl)cc2)CNC1 (stereo unspecified) | 52.3% |
| ClC1=C(Cl)C(Cl)=C(Cl)C1=Cc1ccc(Cl)cc1 | 20.5% |
| O=C1C(Cl)=C(N=Nc2c(Cl)c(O)c3ccccc3c2O)C(=O)c2ccccc21 | 88.5% |
| N#Cc1cnc2cc(OC[C@H](O)CO)c(NC(=O)CC3CSSC3)cc2c1Nc1ccc(OCc2cccc(F)c2)c(Cl)c1 | -86.1% (active) |
| CN(CC(=O)Nc1nc2ccccc2[nH]1)S(=O)(=O)c1ccc(Cl)cc1 | 122% |
| COC(=O)[C@]12CC[C@@H](C)[C@H](C)[C@@H]1C1=CC[C@@H]3[C@@]4(C)C[C@@H](OC(=O)c5ccco5)[C@H](O)[C@@](C)(CO)[C@@H]4[C@H](O)C[C@@]3(C)[C@]1(C)CC2 | -79% (active) |
| Fc1ccc(-c2nc(Nc3ccc(-c4nc5ccccc5[nH]4)cc3)nc(N3CCOCC3)n2)cc1 | -91.1% (active) |
